D1 PAM: human D1 dopamine receptor positive modulation; P21728; HEK293 TREx D1 cells, calcium flux, dopamine EC20 potentiation; potentiation, % at 10 µM; 360,000 compounds, 0.036% hits; AID 504651; in the data active = potentiation above about 30%; also: 0% is about no effect
Target sequence (P21728 whole entry, looked up): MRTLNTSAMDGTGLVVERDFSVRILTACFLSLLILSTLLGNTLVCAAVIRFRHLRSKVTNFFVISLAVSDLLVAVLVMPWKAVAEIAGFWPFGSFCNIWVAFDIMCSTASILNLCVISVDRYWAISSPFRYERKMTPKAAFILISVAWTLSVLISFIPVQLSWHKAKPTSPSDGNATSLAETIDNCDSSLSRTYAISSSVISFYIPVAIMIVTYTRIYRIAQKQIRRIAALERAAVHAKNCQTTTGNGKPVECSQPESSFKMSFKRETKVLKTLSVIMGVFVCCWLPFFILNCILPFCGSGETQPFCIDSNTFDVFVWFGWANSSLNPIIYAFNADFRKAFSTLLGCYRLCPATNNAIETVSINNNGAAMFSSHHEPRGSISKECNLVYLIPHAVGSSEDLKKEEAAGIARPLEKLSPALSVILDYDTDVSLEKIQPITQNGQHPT
D1 antag: blocks dopamine activation of the human D1 receptor. P21728. HEK293 TREx D1 cells, calcium flux, dopamine EC80; stronger effect = lower value. activity change, negative = inhibition, % at 10 µM. 360,000 compounds, 3.2% hits. AID 504652; in the data active = activity change below about -30%; also: % is scaled to controls: 0 for no effect and ±100 for the full control effect
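Antagonism measured as reduced calcium response to an EC80 dopamine addition following 180 s compound pre-read; cells were inducible HEK293 Trex D1 plated overnight at 30 C, read kinetically at 1 cycle/sec.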
TRHR ag: agonists of human TRH receptor; P34981; TRHR cells, calcium flux fluo-8, FDSS agonist mode; activation, % at 2 µM; 360,000 compounds, 0.18% hits; also: 0% is about no effect
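Read-out: compound-evoked intracellular calcium rise in TRHR cells, fluo-8 dye, kinetic FDSS fluorescence at 1 s/cycle following a 10-cycle baseline. Cells cultured overnight before dye loading (30 min–1.5 h, RT).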
TRHR enhancer: allosterically enhances the human TRH receptor; P34981; TRHR cells, fluo-8 calcium fluorescence, EC20 TRH enhancement; enhancement, % at 2 µM; 360,000 compounds, 0.66% hits; AID 493056; in the data active = enhancement above about 30%; also: 0% is about no effect
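Enhancer read-out: after compound pinning and an initial kinetic agonist-mode read, an EC20 of TRH (10 nM final) was injected and fluo-8 calcium signal (Ex 480/Em 530) followed at 1 s/cycle for 100 cycles in TRHR-expressing cells.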
D1 agonist: human D1 receptor agonism; P21728; HEK293 T-REx D1 cells, calcium flux, agonist mode; activation, % at 2 µM; 360,000 compounds, 1% hits; AID 504660; also: 0% is about no effect
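Inducible HEK293 T-REx D1 cells, force-coupled to calcium signalling, were plated at 4000 cells/well with tetracycline and held overnight at 30 C. After no-wash calcium dye loading, compound-evoked calcium rise over 180 s flagged agonists.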
The depositor's hits bear a star. An excerpt weighted towards active compounds, which were near 4.6% of everything screened. Rule as the data show it, unless noted: active = activation above about 30%; inactive = the rest.

`COc1ccc(C(C)=O)cc1CSc1nnnn1-c1ccc(O)cc1` gave D1 PAM -6.6, D1 antag -35.1*, TRHR ag -0.1, TRHR enhancer -1.7 and D1 agonist 2.6.
Screening O=[N+]([O-])c1ccccc1NCCOc1ccccc1 returned D1 PAM -2.2, D1 antag -44.2*, TRHR ag -0.5, TRHR enhancer -6.7 and D1 agonist 1.2.
`CCC(=O)N1CCc2cc(S(=O)(=O)N3CCCCC3CC)ccc21` (stereo unspecified) gave D1 PAM 4.2, D1 antag -5.2, TRHR ag -0.2, TRHR enhancer 0.8 and D1 agonist 2.9.
COc1nccnc1NS(=O)(=O)c1ccc(NC(=S)NC(=O)/C=C/c2ccc(F)cc2)cc1 was read as D1 PAM -15.7, D1 antag -37.8*, TRHR ag -0.9, TRHR enhancer -7.5 and D1 agonist -1.9.
`Cc1nc2ccccc2n1CC(O)COC1CCCCC1` (stereo unspecified) gave D1 PAM -10.8, D1 antag -71.8*, TRHR ag 0.3, TRHR enhancer -21.5 and D1 agonist 5.4.
For O=C(CSCc1cnn(-c2ccccc2)c1-n1cccc1)NCc1ccccc1F the results were D1 PAM -2.0, D1 antag 0.1, TRHR ag -0.2, TRHR enhancer -0.9 and D1 agonist 8.8.
`CC(C)[C@H](NC(=O)c1ccccc1F)C(=O)NCc1ccc(S(N)(=O)=O)cc1` gave D1 PAM 3.0, D1 antag 11.2, TRHR ag 0.3, TRHR enhancer -15.6 and D1 agonist 0.0.
Screening COC(=O)c1sc(-c2ccc(Cl)cc2)cc1NC(=O)CSCC(=O)O returned D1 PAM 0.3, D1 antag 1.8, TRHR ag -0.1, TRHR enhancer -1.9 and D1 agonist 3.4.
`CCOC(=O)CC(=O)CSc1nc(-c2cccnc2)ccc1C#N` gave D1 PAM -2.8, D1 antag 1.5, TRHR ag 17.8, TRHR enhancer 2.8 and D1 agonist 33.9*.
Cc1ccc2nc(-c3sc4nc(C)ccc4c3N)[nH]c2c1 was read as D1 PAM -4.7, D1 antag -38.2*, TRHR ag -0.2, TRHR enhancer 11.3 and D1 agonist -0.5.
CCOC(=O)c1cccc(NC(=O)CCn2nc(C)c(S(=O)(=O)N3CCCCC3)c2C)c1 was read as D1 PAM -7.4, D1 antag -4.3, TRHR ag 0.1, TRHR enhancer -6.2 and D1 agonist 4.1.
Screening COc1cccc2cc(C(=O)N(Cc3cccs3)CC3CCCO3)c(=O)oc12 (stereo unspecified) returned D1 PAM -4.0, D1 antag -37.9*, TRHR ag 0.1, TRHR enhancer 2.8 and D1 agonist 1.2.
`Cn1ncc(Cl)c1C(=O)Nc1ccc2c(c1)CCC2` gave D1 PAM 3.4, D1 antag -5.5, TRHR ag 0.3, TRHR enhancer 2.9 and D1 agonist 2.3.
CCS(=O)(=O)C1=NN2C(=N)/C(=C\c3ccc(OC(=O)c4ccco4)c(OC)c3)C(=O)N=C2S1 was read as D1 PAM 5.2, D1 antag -33.0*, TRHR ag 1.9, TRHR enhancer -3.4 and D1 agonist 3.7.
`CN(Cc1ccccc1)c1oc(COc2ccccc2F)nc1C#N` gave D1 antag -33.0*, TRHR ag -0.5, TRHR enhancer 4.7 and D1 agonist 28.9.
`COc1ccccc1CNC(=O)C1CCN(Cc2nc(-c3ccc(OC)c(OC)c3)oc2C)CC1` gave D1 PAM -4.1, D1 antag -4.5, TRHR ag -0.2, TRHR enhancer 19.6 and D1 agonist 1.0.
For COc1ccc(-c2cc3cccc(OC)c3oc2=O)cc1 the results were D1 PAM 2.5, D1 antag -3.5, TRHR ag -1.0, TRHR enhancer -2.3 and D1 agonist 0.7.
`COC(=O)C1(C(=O)OC)NOC2C(=O)N(N(C)c3ncc(C(F)(F)F)cc3Cl)C(=O)C21` (stereo unspecified) gave D1 PAM -2.0, D1 antag 3.6, TRHR ag 0.5, TRHR enhancer -1.1 and D1 agonist 1.4.
For O=[N+]([O-])c1ccc(S(=O)(=O)Nc2nnc(C(F)(F)F)s2)cc1 the results were D1 PAM -6.8, D1 antag -51.9*, TRHR ag 0.5, TRHR enhancer 10.5 and D1 agonist 2.0.
